# PubChem BioAssay (Tox21)
# “And” between values parts separate entries of the source, which are not always exact repeats. Equal entries are not always repeated. Some compounds were tested as several samples or in several runs, with calls that do not always agree. The source made the active and inactive calls. Entries that show only a call come without a potency. Unless noted, calls follow the shape of the dose curve; as a rule, active = well fitted curve in the direction sought with a large enough effect in the repeat runs; inconclusive = weak or mixed curves; inactive = no such curve, though single readings can be large; an effect the other way counts as inactive or inconclusive.
# Columns and labels:
# [1] = qHTS assay to identify small molecule antagonists of the thyroid receptor (TR) signaling pathway - cell viability counter screen (AID 743064); also: nearly all actives have a fitted effect of over 50% in size; also: potency is read from the fitted curve at half-maximal effect
# In short: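 Rat GH3 pituitary tumor cells stably expressing two TR response elements driving luciferase were plated, rested 4 h, then dosed with library compounds and T3 (1 nM final). After 23.5 h at 37 °C, CellTiter-Fluor was added for 30 min and fluorescence recorded.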
# [2] = qHTS assay to identify small molecule antagonists of the thyroid receptor (TR) signaling pathway (AID 743065); also: nearly all actives have a fitted effect of over 55% in size; also: potency is read from the fitted curve at half-maximal effect
# In short: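 Antagonism measured as loss of luciferase signal in GH3 cells stably carrying a TRE-luciferase reporter, co-treated with compound and T3 (1 nM final) for 23.5 h at 37 C. Viability was read in the same well by CellTiter-Fluor.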
# [3] = tested on: thyroid hormone receptor (rat, GH3 cells); assay: qHTS assay to identify small molecule agonists of the thyroid receptor (TR) signaling pathway (AID 743066; calls by dose curve)
# [4] = target: Estrogen receptor (Homo sapiens) (UniProt P03372); assay: qHTS assay to identify small molecule antagonists of the estrogen receptor alpha (ER-alpha) signaling pathway (AID 743069; active = well fitted curve in the direction sought with a large enough effect in the signal ratio in the repeat runs, not every such curve was filed as active; inconclusive = weak or mixed curves, or effect the other way; inactive = no such curve, though single readings can be large or run the other way; the % refers to the signal ratio)
# Estrogen receptor (Homo sapiens), sequence (P03372 whole entry, looked up): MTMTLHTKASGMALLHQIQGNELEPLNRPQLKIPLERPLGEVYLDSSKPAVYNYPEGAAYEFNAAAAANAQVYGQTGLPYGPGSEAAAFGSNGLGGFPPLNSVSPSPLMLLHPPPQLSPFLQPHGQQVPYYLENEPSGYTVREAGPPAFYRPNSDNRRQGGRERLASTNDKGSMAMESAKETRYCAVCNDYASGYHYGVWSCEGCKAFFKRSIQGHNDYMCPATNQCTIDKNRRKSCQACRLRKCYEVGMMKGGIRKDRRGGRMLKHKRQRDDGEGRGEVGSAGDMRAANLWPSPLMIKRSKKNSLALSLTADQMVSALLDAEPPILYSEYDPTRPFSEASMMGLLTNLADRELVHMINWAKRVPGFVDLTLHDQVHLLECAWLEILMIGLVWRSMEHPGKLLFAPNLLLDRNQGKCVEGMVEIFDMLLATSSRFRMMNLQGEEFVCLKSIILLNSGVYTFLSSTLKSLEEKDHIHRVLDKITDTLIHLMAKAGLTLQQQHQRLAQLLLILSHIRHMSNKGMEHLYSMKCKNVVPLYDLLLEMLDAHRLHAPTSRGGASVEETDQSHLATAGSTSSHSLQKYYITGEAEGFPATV
# In short: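 Antagonist mode: compounds in DMSO were co-added with 17beta-estradiol to ER-alpha-bla HEK293 cells (2% charcoal-stripped serum) and left 18 h at 37C. Reporter inhibition was measured as FRET fluorescence after 2 h LiveBLAzer substrate at room temperature.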
# [5] = qHTS assay to identify small molecule antagonists of the estrogen receptor alpha (ER-alpha) signaling pathway - cell viability counter screen (AID 743074; calls by dose curve;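 also: HEK293 cells carrying ER-alpha-UAS-bla reporter stimulated with 17beta-estradiol; nearly all actives have a fitted effect of over 45% in size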; also: potency is read from the fitted curve at half-maximal effect)
# [6] = target: Estrogen receptor (Homo sapiens) (UniProt P03372); assay: qHTS assay to identify small molecule agonists of the estrogen receptor alpha (ER-alpha) signaling pathway (AID 743075; calls by dose curve;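 also: HEK293 GripTite cells with ER-alpha and UAS-driven beta-lactamase reporter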; also: potency is read from the fitted curve at half-maximal effect)
# [7] = target: Estrogen receptor (Homo sapiens) (UniProt P03372); assay: qHTS assay to identify small molecule agonists of the estrogen receptor alpha (ER-alpha) signaling pathway using the BG1 cell line (AID 743079); also: nearly all actives have a fitted effect of over 20% in size; also: potency is read from the fitted curve at half-maximal effect
# [8] = qHTS assay to identify small molecule antagonists of the estrogen receptor alpha (ER-alpha) signaling pathway using the BG1 cell line (AID 743080; calls by dose curve;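 also: BG1 cells stimulated with 17beta-estradiol alongside compound; nearly all actives have a fitted effect of over 25% in size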; also: potency is read from the fitted curve at half-maximal effect)
# In short: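 Readout is ONE-Glo luminescence, taken 30 min at room temperature after reagent addition, preceded by a CellTiter-Fluor viability read; BG1-Luc-4E2 cells had received compound and 17beta-estradiol for 21.5 h at 37 C.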
# [9] = qHTS assay to identify small molecule antagonists of the estrogen receptor alpha (ER-alpha) signaling pathway using the BG1 cell line - cell viability counter screen (AID 743081);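 also: compound given together with 17beta-estradiol as the ER stimulus; nearly all actives have a fitted effect of over 45% in size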; also: potency is read from the fitted curve at half-maximal effect
# Aromatase (Homo sapiens) = Aromatase (Homo sapiens) (UniProt P11511); assay: qHTS assay to identify aromatase inhibitors (AID 743083); also: nearly all actives have a fitted effect of over 55% in size; also: potency is read from the fitted curve at half-maximal effect
# Aromatase (Homo sapiens), sequence (P11511 whole entry, looked up): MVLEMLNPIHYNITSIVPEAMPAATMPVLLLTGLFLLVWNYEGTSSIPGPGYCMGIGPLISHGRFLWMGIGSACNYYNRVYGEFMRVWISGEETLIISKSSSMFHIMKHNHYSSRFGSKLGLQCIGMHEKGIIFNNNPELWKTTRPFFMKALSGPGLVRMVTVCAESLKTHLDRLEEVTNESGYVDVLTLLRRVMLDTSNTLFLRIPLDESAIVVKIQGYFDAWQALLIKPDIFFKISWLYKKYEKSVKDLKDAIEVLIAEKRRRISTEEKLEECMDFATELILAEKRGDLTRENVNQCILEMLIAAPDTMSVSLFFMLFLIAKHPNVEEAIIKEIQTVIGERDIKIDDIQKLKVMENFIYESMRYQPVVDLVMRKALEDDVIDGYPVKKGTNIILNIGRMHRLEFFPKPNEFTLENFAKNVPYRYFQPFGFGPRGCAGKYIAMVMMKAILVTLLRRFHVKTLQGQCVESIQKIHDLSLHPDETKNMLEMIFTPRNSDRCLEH
Compound,Potency [1],Potency [2],Potency [3],Potency [4],Potency [5],Potency [6],Potency [7],Potency [8],Potency [9],Potency (Aromatase (Homo sapiens))
CCOc1ccccc1C(N)=O,inactive,inactive,inactive,inactive,inactive,inactive,inactive,inactive,inactive,inactive
CCCCC/C=C/CC1CC(=O)OC1=O (stereo not given),inactive,inactive,inactive,–,inactive,inactive,inactive,inactive,inactive,inactive
O=C(O)CCc1ccccc1,inactive,inactive,inactive,–,inactive,–,–,–,inactive,–
CCOC(=O)C(C)C(C)=O (stereo not given),inactive,inactive,inactive,–,inactive,–,–,–,inactive,inactive
NC(N)=Nc1nc(CSCC/C(N)=N/S(N)(=O)=O)cs1,inactive,inactive,inactive,–,inactive,inactive,inactive,inactive,inactive,inactive
O=C(Cl)c1cccc(C(=O)Cl)c1,inactive,inactive,inactive,–,inactive,–,–,–,inactive,inactive
O=c1n(CC2CO2)c(=O)n(CC2CO2)c(=O)n1CC1CO1 (stereo not given),12.1 µM (active) and 27.3 µM (active),6.68 µM (active) and 8.58 µM (active) and 4.33 µM (active),inactive,–,inactive,inactive,inactive,–,inactive,inactive and 48.3 µM (active)
COc1ccc(CCN(C)CCCC(C#N)(c2ccc(OC)c(OC)c2)C(C)C)cc1OC (stereo not given),23.7 µM (active) and 21.6 µM (active),26.6 µM (active) and 30.6 µM (active),inactive,–,inactive,–,–,–,inactive and 30.6 µM (active),–
C=CC(=O)OCCCCCCOC(=O)C=C,55.1 µM (active) and 54.5 µM (active),27.6 µM (active) and 43.3 µM (active),inactive,–,inactive,–,inactive,–,inactive,–
CC(C)CCCCCCc1ccc(O)cc1,17.5 µM (active) and 24.3 µM (active),22.1 µM (active) and 21.7 µM (active),inactive,–,inactive,2.39 µM [inconclusive] (active) and 1.25 µM [inconclusive] (active) and 17.4 µM [inconclusive] (active),1.88 µM (active) and 878 nM (active) and 2.17 µM (active),inactive and 43.3 µM (active),inactive,34.4 µM (active)
COc1cc(C(=S)N2CCOCC2)ccc1O,inactive,inactive,inactive,–,inactive,inactive,inactive,inactive,inactive,inactive
O=C(O)c1cccc(C(=O)O)c1,inactive,inactive,inactive,–,inactive,inactive,inactive,inactive,inactive,inactive
CCN(CC)CCOc1ccc(/C(=C(\Cl)c2ccccc2)c2ccccc2)cc1,7.5 µM (active) and 7.86 µM (active),6.68 µM (active) and 7.86 µM (active),inactive,–,39.7 µM (active),–,–,–,inactive,3.35 µM (active) and 1.4 µM (active)
O=C1Nc2ccccc2C1(c1ccc(O)cc1)c1ccc(O)cc1,54.5 µM (active),54.5 µM (active),inactive,–,inactive,inactive,–,–,0.969 µM (active),inactive
COC(=O)c1cccc(C(=O)OC)c1,inactive,inactive,inactive,–,inactive,inactive,inactive,inactive,inactive,inactive
Cc1occc(=O)c1OC(=O)C(C)C,inactive,inactive,inactive,–,inactive,–,–,–,inactive,inactive
NNCCc1ccccc1,inactive and 27.4 µM (active),30.7 µM (active),inactive,–,inactive,–,–,–,inactive,inactive
Cc1cc(OCCOCC[N+](C)(C)Cc2ccccc2)ccc1C(C)(C)CC(C)(C)C,10.6 µM (active) and 12.1 µM (active),13.3 µM (active) and 10.8 µM (active),inactive,–,15.1 µM (active) and 6.13 µM (active),inactive,–,26.6 µM (active),inactive,21.1 µM (active) and 30.5 µM (active)
Nc1cc(Cl)c(-c2cc(Cl)c(N)cc2Cl)cc1Cl,10.9 µM (active) and 8.63 µM (active),1.53 µM (active) and 1.54 µM (active),inactive,–,48.9 µM (active) and 24.5 µM (active),inactive,–,54.4 µM (active) and 54.5 µM (active),inactive,12.2 µM (active) and 15.4 µM (active)
c1ccc2c(c1)CCCC2C1=NCCN1 (stereo not given),inactive,inactive,inactive,–,inactive,inactive,inactive,inactive,inactive,inactive
COC(=O)/C=C/c1ccccc1,inactive,inactive,inactive,–,inactive,inactive,–,inactive,inactive,inactive
CCCC(=O)c1ccccc1,inactive,inactive,inactive,–,inactive,–,–,–,inactive,inactive
Cc1ccnc2c1NC(=O)c1cccnc1N2C1CC1,inactive,inactive,inactive,–,inactive,–,–,–,inactive,inactive

Compound,Potency [1],Potency [2],Potency [3],Potency [4],Potency [5],Potency [6],Potency [7],Potency [8],Potency [9],Potency (Aromatase (Homo sapiens))
CC[C@H]1CN2CCc3cc(OC)c(OC)cc3[C@@H]2C[C@@H]1C[C@H]1NCCc2cc(OC)c(OC)cc21,84.1 nM (active) and 97.2 nM (active),37.6 nM (active) and 38.7 nM (active),inactive,–,inactive,–,–,–,9.72 µM (active),237 nM (active) and 244 nM (active)
CO[Si](OC)(OC)c1ccccc1,inactive,inactive,inactive,–,inactive,inactive,inactive,inactive,inactive,inactive
COc1nc(C)nc(Cl)c1NC1=NCCN1,inactive,inactive,inactive,–,inactive,inactive,inactive,inactive,–,inactive
CCOc1ccc2c(c1)C(C)=CC(C)(C)N2,inactive,33.5 µM (active),inactive,–,inactive,inactive,inactive,inactive,inactive,inactive
CCN(CC)C(=O)Nc1ccc(OCC(O)CNC(C)(C)C)c(C(C)=O)c1 (stereo not given),inactive,inactive,inactive,–,inactive,inactive,inactive,inactive,inactive,inactive
CC(C)CCOC(=O)c1ccc(N(C)C)cc1,inactive,inactive,inactive,–,inactive,inactive,11.9 µM (active),–,inactive,inactive
CCCCCCCCCCCCc1ccccc1O,13.7 µM (active),13.7 µM (active),inactive,–,48.3 µM (active) and 49 µM (active),13.6 µM [inconclusive] (active) and 3.89 µM [inconclusive] (active),956 nM (active) and 1.93 µM (active),–,67.7 µM (active),30.2 µM (active) and 27.3 µM (active)
CC1=CC(=O)c2ccccc2C1=O,13.7 µM (active),21.1 µM (active) and 13.7 µM (active),inactive,–,inactive,–,–,29.8 µM (active),inactive,inactive and 19.3 µM (active)
CCCCCCCCCCCCCCCCCl,inactive,inactive,inactive,–,inactive,inactive,inactive,inactive,inactive,inactive
O=C(O)c1cn(-c2ccc(F)cc2)c2cc(N3CCNCC3)c(F)cc2c1=O,inactive,inactive,inactive,–,inactive,–,–,–,inactive,inactive
COc1ccc(CCN2CCC(Nc3nc4ccccc4n3Cc3ccc(F)cc3)CC2)cc1,5.31 µM (active) and 1.25 µM (active),5.96 µM (active) and 1.57 µM (active),inactive,–,12.6 µM (active),–,–,–,55.7 µM (active),6.25 µM (active)
CC(C)(O)CCC(C)(C)O,inactive,inactive,inactive,–,inactive,inactive,inactive,inactive,inactive,inactive
Cc1cccc(O)c1C,inactive,inactive,inactive,–,inactive,inactive,inactive,inactive,inactive,inactive
c1cc(C(c2ccc(OCC3CO3)cc2)C(c2ccc(OCC3CO3)cc2)c2ccc(OCC3CO3)cc2)ccc1OCC1CO1 (stereo not given),48.5 µM (active),20.1 µM (active) and 21.7 µM (active),inactive,–,inactive,inactive,20.1 µM (active) and 21.7 µM (active),–,inactive,inactive
Cc1cccc2n[nH]nc12,inactive,inactive,inactive,–,inactive,–,–,–,inactive,–
Cc1cccc([N+](=O)[O-])c1C(=O)O,inactive,–,inactive,inactive,inactive,inactive,inactive,inactive,inactive,inactive
CNCCC(Oc1ccc(C(F)(F)F)cc1)c1ccccc1 (stereo not given),11.9 µM (active) and 9.56 µM (active),11.9 µM (active) and 15.2 µM (active),–,–,inactive and 48.4 µM (active),–,–,–,inactive,47.9 µM (active)
CCCCCC(=O)O[C@]1(C(C)=O)CC[C@H]2[C@@H]3CCC4=CC(=O)CC[C@]4(C)[C@H]3CC[C@@]21C,18.8 µM (active),10.6 µM (active) and 19.2 µM (active),inactive,–,–,inactive,–,–,inactive,inactive and 54.1 µM (active)
CN(C)c1ccc(C(=C2C=CC(=[N+](C)C)C=C2)c2ccccc2)cc1,7.5 µM (active) and 68.6 nM (active),6.68 µM (active) and 48.6 nM (active),inactive,–,1.1 µM (active),–,–,–,inactive and 9.69 µM (active),0.243 µM (active)
CCCCCCC(O)CCCCCCCCCCC(=O)O (stereo not given),inactive,inactive,inactive,–,–,–,–,–,–,inactive
Cc1ccc(S(=O)(=O)Oc2ccc(N=Nc3ccc(-c4ccc(N=Nc5c(O)ccc6cc(S(=O)(=O)O)cc(S(=O)(=O)O)c56)c(C)c4)cc3C)cc2)cc1,27.4 µM (active) and 17.8 µM (active),10.9 µM (active),inactive,–,–,–,–,–,30.8 µM (active) and 15.9 µM (active),–
CC(C)C(=O)c1c(C(C)C)nn2ccccc12,inactive,inactive,inactive,–,–,–,–,–,inactive,inactive
O=S(=O)(O)c1ccc2nc(-c3ccccc3)[nH]c2c1,inactive,inactive,inactive,–,–,–,–,–,inactive,inactive
